Data published in PubChem BioAssay (NCATS).
Several values for one entry are separate records, joined by “and”; a condition that tells them apart may be missing. Identical values can stand only once. Inconclusive results are not listed. Activity calls are given as the source filed them. Calls follow the shape of the dose curve; as a rule, active = well fitted curve in the direction sought with a large enough effect; inconclusive = small, poorly fitted or top-dose-only effect, or another doubt; inactive = no such curve, though single readings can be large or run the other way.

Biological target: T1, Hexokinase-4 (Homo sapiens) + Glucokinase regulatory protein (Homo sapiens) (UniProt P35557+Q14397)
T1 sequence (P35557 whole entry, looked up): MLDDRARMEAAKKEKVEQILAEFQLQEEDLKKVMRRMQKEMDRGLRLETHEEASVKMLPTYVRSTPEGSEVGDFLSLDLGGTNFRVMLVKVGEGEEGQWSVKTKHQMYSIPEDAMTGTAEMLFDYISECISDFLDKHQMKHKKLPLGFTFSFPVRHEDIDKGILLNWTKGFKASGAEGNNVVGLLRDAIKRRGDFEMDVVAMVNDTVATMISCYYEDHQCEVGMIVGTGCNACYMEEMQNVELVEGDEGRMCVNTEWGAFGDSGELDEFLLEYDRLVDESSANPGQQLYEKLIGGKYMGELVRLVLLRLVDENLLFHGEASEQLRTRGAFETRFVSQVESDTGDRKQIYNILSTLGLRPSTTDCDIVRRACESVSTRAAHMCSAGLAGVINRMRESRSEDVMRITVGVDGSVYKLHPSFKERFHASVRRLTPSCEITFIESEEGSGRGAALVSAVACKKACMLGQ
T1 sequence (Q14397 whole entry, looked up): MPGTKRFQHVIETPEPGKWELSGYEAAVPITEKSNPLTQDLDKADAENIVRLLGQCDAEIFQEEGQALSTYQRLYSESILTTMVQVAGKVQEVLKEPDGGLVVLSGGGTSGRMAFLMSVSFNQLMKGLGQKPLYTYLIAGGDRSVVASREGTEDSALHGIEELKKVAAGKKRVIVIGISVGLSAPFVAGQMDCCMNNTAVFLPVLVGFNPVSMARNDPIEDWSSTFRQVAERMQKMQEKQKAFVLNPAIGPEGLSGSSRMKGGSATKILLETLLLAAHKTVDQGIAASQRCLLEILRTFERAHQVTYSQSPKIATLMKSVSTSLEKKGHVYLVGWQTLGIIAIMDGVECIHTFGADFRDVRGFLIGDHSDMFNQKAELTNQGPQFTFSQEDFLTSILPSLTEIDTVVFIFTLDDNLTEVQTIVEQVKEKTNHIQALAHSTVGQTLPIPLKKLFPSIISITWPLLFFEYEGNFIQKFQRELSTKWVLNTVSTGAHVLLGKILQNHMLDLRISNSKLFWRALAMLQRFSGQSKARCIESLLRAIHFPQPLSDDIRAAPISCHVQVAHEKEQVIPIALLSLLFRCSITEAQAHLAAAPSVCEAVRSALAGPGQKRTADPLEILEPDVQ
Test: qHTS assay for inhibitors of recombinant human GCK-GKRP interaction: ADP-Glo assay (AID 743206);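 also: plate controls were DMSO plus enzyme for no effect and no enzyme for full effect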
Conditions: ADP-Glo luminescence, 60 min, 0% = vehicle-only wells with enzyme present; series mostly up to 76.9 µM
Outline: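 GST-GCK and FLAG-GKRP (15 nM each in the dispensed mix, with 2 uM S6P) react with 0.4 mM ATP and 5 mM glucose (final) in Hepes pH 7.6 for 60 min at room temperature. ADP is measured by ADP-Glo luminescence.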
In the case of `CN(C)CCC=C1c2ccccc2CCc2ccccc21`, the outcome is reported as “inactive”. For `CN(C)CCCN1c2ccccc2Sc2ccc(Cl)cc21`, the outcome was “inactive”. With `CSc1ccc2c(c1)C(N1CCN(C)CC1)Cc1ccccc1S2` (centres undefined) the outcome was “inactive”. For `OCc1cc(C(O)CNCCCCCCOCCCCc2ccccc2)ccc1O` (centres undefined), the outcome was “inactive”.

Biological target: T1, Hexokinase-4 (Homo sapiens) + Glucokinase regulatory protein (Homo sapiens)
Test: qHTS assay for inhibitors of recombinant human GCK-GKRP interaction: HTRF assay (AID 743207);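 also: 0% = DMSO with GCK present and -100% = DMSO wells lacking GCK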
Conditions: recombinant GCK-GKRP HTRF binding, 60 min, with sorbitol-6-phosphate; series mostly up to 57.5 µM
Outline: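 After 60 min equilibration at room temperature with anti-FLAG XL665 and anti-GST antibodies, FRET ratio (665/615 nm, excitation 320 nm) was read. Proteins: GST-GCK and FLAG-GKRP, each 5 nM, plus 2 uM S6P, pH 7.1 buffer; GCK-free wells define minimum signal.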
In the case of `CN(C)CCC=C1c2ccccc2CCc2ccccc21`, the outcome is reported as “inactive”. In the case of `CN(C)CCCN1c2ccccc2Sc2ccc(Cl)cc21`, the outcome is reported as “inactive”. In the case of `CSc1ccc2c(c1)C(N1CCN(C)CC1)Cc1ccccc1S2` (centres undefined), the outcome is reported as “inactive”. For `OCc1cc(C(O)CNCCCCCCOCCCCc2ccccc2)ccc1O` (centres undefined), the outcome was “inactive”.

System: not listed separately
Test: qHTS Assay for Identifying Gametocytocidal Compounds (AID 743244); also: potency is read from the fitted curve at half-maximal effect;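 as to max response: % is scaled to controls: 0 for no effect and ±100 for the full control effect; actives lower the fluorescent signal which means gametocytes are killed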
Conditions: P. falciparum 3D7 stage III-V gametocytes, alamarBlue, 72 h; max response: stronger effect = lower value
Outline: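 Viability read-out was resazurin reduction (alamarBlue, 24 h) measured at Ex 525/Em 598 nm. Beforehand, late-stage (III-V) 3D7 P. falciparum gametocytes at 20,000 cells/well were incubated with compound 72 h at 37C under 5% CO2.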
With `O=c1[nH]cnc2c1ncn2[C@@H]1O[C@H](CO)[C@@H](O)[C@H]1O` the max response was 5.28% (inactive). With `O=C(O)[C@H](O)c1ccccc1` the max response was 17.9% (inactive). In the case of `C[C@@H](O)[C@H](N)C(=O)O`, the max response is reported as 6.39% (inactive). For `C[C@H](N)[C@H](O)c1cccc(O)c1`, the max response was 5.58% (inactive). With `CCN(CC)C(=O)Nc1ccc(OCC(O)CNC(C)(C)C)c(C(C)=O)c1` (centres undefined) the max response was -3.18% (inactive). For `Cn1cc[nH]c1=S`, the max response was -4.61% (inactive). In the case of `O=C1O[C@H](CO)[C@@H](O)[C@H](O)[C@H]1O`, the max response is reported as -3.17% (inactive). For `C[C@]12CC[C@@H]3c4ccc(O)cc4CC[C@H]3[C@@H]1CC[C@@H]2OC(=O)CCC1CCCC1`, the max response was -9.98% (inactive) and 14% (inactive). For `Cc1ccc2nc(N)[nH]c(=O)c2c1Sc1ccncc1`, the max response was -4.42% (inactive). In the case of `CCC(=O)Nc1ccc(O)cc1`, the max response is reported as 7.2% (inactive). With `CSc1ccc2c(c1)C(N1CCN(C)CC1)Cc1ccccc1S2` (centres undefined) the Potency was 12.6 µM (active). In the case of `CN1CCC[C@@H]1Cc1c[nH]c2ccc(CCS(=O)(=O)c3ccccc3)cc12`, the max response is reported as -0.49% (inactive). For `CN(C)CCCO[C@@H]1[C@H]2OC(C)(C)O[C@H]2O[C@@H]1C(O)CO` (some centres undefined), the max response was -6.36% (inactive). For `C[C@@H]1CCN(C(=O)[C@H](CCCN=C(N)N)NS(=O)(=O)c2cccc3c2NC[C@H](C)C3)[C@@H](C(=O)O)C1`, the max response was -0.0233% (inactive). In the case of `CC(=O)NC(Cc1ccccc1)C(=O)O` (centres undefined), the max response is reported as -1.78% (inactive). With `C[C@H]1O[C@@H](n2cc(F)c(=O)[nH]c2=O)[C@H](O)[C@@H]1O` the max response was 0.485% (inactive). For `O=C(Oc1ccccc1C(=O)O)c1ccccc1O`, the max response was -1.86% (inactive). With `CCC(=O)c1ccc(O)cc1` the max response was -0.113% (inactive). With `O=C1NC(=O)[C@@]2(CCOc3ccc(F)cc32)N1` the max response was -2.96% (inactive). For `CS(=O)(=O)c1ccc([C@@H](O)[C@@H](CF)NC(=O)C(Cl)Cl)cc1`, the max response was 23.9% (inactive). With `COc1ccc2cc1Oc1cc3c(cc1OC)CC[N+](C)(C)[C@H]3Cc1ccc(cc1)Oc1c(OC)c(OC)cc3c1[C@@H](C2)[N+](C)(C)CC3` the max response was -8.04% (inactive). For `O=C(O)Cc1sc(-c2ccccc2)nc1-c1ccc(Cl)cc1`, the max response was -5.46% (inactive) and 46.6% (inactive) and 14.6% (inactive). With `Cn1c(=O)c2c(ncn2CC2OCCO2)n(C)c1=O` the max response was 2.6% (inactive). With `CCCCN(CCCC)CCCOC(=O)c1ccc(N)cc1` the max response was 0.616% (inactive). In the case of `CC1(C)Oc2ccc(C#N)cc2[C@@H](N2CCCC2=O)[C@@H]1O`, the max response is reported as -8.5% (inactive) and 8.76% (inactive). For `COc1ccc2c(c1)C(=O)N(CCc1ccc(S(=O)(=O)NC(=O)NC3CCCCC3)cc1)C(=O)C2(C)C`, the max response was 22.2% (inactive). With `Nc1ccc(S(=O)(=O)Nc2ccc(Cl)nn2)cc1` the max response was 13.8% (inactive) and 15.1% (inactive). With `NCC(=O)CCC(=O)O` the max response was 0.855% (inactive). For `Nc1ccc(S(=O)(=O)NC(=O)c2ccccc2)cc1`, the max response was 7.19% (inactive). With `Oc1ccc(C(O)CNCCCCCCNCC(O)c2ccc(O)c(O)c2)cc1O` (centres undefined) the max response was -5.82% (inactive). With `O=C(O)c1ccccc1O` the max response was 6.2% (inactive) and -5.06% (inactive).
